We go through seven compounds from PubChem BioAssay (EPA / NIEHS).

Results filed as inconclusive are left out. The source made the active and inactive calls. How the source made its calls, unless noted: active means hit-call score of the fitted dose curve at least 0.9, where 1 is the maximum; inactive means score below 0.9.

Assay [1] is described as follows: ATG_Hpa5_TRANS: Attagene TRANS-FACTORIAL HepG2 Assay for human GAL4-Hpa5 Hepatocyte Transcription Factor Basal Promoter (AID 2282975; active means hit-call score of the fitted dose curve at least 0.9, where 1 is the maximum;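 further: hits are increases in reporter mRNA over DMSO baseline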). The note with it: HepG2 Attagene GAL4-Hpa5 transcription reporter. The essentials: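 Gain-of-signal versus DMSO is fitted for reporter mRNA quantified by RT-PCR and capillary electrophoresis after 24 h exposure. This endpoint is an internal background marker in transiently transfected HepG2 cells carrying GAL4-UAS reporter units.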

The target in assay [2] is Glucocorticoid receptor (Homo sapiens) (UniProt P04150). In words: ATG_GR_TRANS: Attagene TRANS-FACTORIAL HepG2 Assay for human Glucocorticoid Receptor (GR) (AID 2282978; active means hit-call score of the fitted dose curve at least 0.9, where 1 is the maximum;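 further: activators score as hits since higher reporter transcript over DMSO is fitted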). The following applies: HepG2 Attagene TRANS GR reporter, mRNA transcription. The essentials: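 In this trans-factorial format, exogenous NR-GAL4 chimeric proteins in transfected HepG2 cells regulate GAL4-UAS reporter transcription. After 24 h treatment, reporter mRNA induction relative to DMSO is read by RT-PCR and capillary electrophoresis.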
Glucocorticoid receptor (Homo sapiens), sequence (P04150 whole entry, looked up, the tested form may be a part): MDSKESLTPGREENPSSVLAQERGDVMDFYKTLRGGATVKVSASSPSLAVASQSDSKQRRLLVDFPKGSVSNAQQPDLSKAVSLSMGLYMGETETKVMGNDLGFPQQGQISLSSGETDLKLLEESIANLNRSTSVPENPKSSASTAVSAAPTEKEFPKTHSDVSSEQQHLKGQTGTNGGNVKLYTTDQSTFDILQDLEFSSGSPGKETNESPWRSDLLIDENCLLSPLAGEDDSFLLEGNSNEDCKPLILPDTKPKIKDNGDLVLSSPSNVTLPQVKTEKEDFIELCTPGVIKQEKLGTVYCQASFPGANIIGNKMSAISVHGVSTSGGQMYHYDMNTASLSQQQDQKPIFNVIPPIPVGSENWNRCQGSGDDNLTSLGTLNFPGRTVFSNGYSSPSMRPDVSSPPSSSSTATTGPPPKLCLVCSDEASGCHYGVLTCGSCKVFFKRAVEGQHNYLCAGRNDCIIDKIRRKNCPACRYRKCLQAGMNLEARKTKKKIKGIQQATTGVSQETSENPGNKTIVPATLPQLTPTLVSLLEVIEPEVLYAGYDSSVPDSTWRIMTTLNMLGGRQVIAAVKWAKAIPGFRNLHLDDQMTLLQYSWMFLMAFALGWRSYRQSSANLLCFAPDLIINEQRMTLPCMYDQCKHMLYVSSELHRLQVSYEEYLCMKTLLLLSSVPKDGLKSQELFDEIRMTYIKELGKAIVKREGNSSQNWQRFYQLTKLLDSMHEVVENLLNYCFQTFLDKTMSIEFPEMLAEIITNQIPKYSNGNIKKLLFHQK

For assay [3], the target named is Oxysterols receptor LXR-alpha (Homo sapiens) (UniProt Q13133). Nature of the assay: ATG_LXRa_TRANS: Attagene TRANS-FACTORIAL HepG2 Assay for human Liver X Receptor alpha (LXRa) (AID 2282980; active means hit-call score of the fitted dose curve at least 0.9, where 1 is the maximum). The following applies: HepG2 Attagene TRANS reporter, LXRa transactivation. An outline of the steps:
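Transient HepG2 transfectants, 24 h dosing, RT-PCR/CE mRNA reporter quantitation; gain-of-signal vs DMSO.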

Assay [4] has as its target Oxysterols receptor LXR-beta (Homo sapiens) (UniProt P55055). In words: ATG_LXRb_TRANS: Attagene TRANS-FACTORIAL HepG2 Assay for human Liver X Receptor beta (LXRb) (AID 2282981; active means hit-call score of the fitted dose curve at least 0.9, where 1 is the maximum). The note with it: HepG2 Attagene TRANS GAL4-LXRb reporter, mRNA. An outline of the steps: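 Readout: fluorescent reporter mRNA fragments resolved by capillary electrophoresis after RT-PCR. System: transiently transfected human HepG2, exogenous LXRb-Gal4 chimera driving GAL4-UAS reporter, 24 h dosing. Activity fitted upward against DMSO baseline.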

In assay [5] the target is Transcriptional activator Myb (Homo sapiens) (UniProt P10242). Nature of the assay: ATG_Myb_CIS: Attagene CIS-FACTORIAL HepG2 Assay for human Myeloblastosis (Myb) Proto-Oncogene Transcription Factor (AID 2282986). The following applies: HepG2 Attagene CIS-FACTORIAL Myb reporter transcription; actives raise or lower the signal. The essentials: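 Steps: transfect HepG2 with cis-regulated reporter units; dose with chemical for 24 h; isolate RNA, reverse-transcribe, PCR-amplify and FAM-label reporter sequences; digest with HpaI; resolve by capillary electrophoresis. Activity fitted in both directions relative to DMSO.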
Transcriptional activator Myb (Homo sapiens), sequence (P10242 whole entry, looked up): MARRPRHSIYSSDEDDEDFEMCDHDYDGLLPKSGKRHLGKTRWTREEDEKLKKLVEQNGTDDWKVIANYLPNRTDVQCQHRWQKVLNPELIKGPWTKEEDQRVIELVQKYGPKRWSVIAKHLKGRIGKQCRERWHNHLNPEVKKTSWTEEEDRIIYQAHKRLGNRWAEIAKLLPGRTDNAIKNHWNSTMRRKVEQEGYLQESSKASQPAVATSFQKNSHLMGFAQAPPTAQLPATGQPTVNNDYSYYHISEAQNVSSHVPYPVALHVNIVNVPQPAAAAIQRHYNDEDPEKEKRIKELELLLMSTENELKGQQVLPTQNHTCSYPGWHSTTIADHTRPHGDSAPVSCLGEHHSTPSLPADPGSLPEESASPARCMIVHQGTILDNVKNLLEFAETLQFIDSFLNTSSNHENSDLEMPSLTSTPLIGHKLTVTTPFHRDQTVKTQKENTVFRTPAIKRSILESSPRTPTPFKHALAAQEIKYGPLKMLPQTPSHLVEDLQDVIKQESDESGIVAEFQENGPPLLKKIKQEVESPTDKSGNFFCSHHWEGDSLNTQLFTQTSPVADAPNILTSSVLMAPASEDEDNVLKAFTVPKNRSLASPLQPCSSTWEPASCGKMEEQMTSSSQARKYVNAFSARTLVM

The target of assay [6] is Nuclear respiratory factor 1 (Homo sapiens) (UniProt Q16656). Nature of the assay: ATG_NRF1_CIS: Attagene CIS-FACTORIAL HepG2 Assay for human Nuclear Respiratory Factor 1 (NRF1) Orphan Gene (AID 2282987). The following applies: HepG2 NRF1 cis-element reporter, Attagene multiplex; actives raise or lower the signal. An outline of the steps:
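Fluorescence intensity of labelled reporter cDNA fragments, resolved by capillary electrophoresis, served as readout for NRF1 cis-element activity. Transiently transfected HepG2 cells were dosed for 24 hours; activity in either direction was fitted against DMSO negative control.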

Assay [7] can be described thus: ATG_NFI_CIS: Attagene CIS-FACTORIAL HepG2 Assay for human Nuclear Factor I (NFI) (AID 2282989). The following applies: HepG2 cis-regulatory reporter, NFI response element transcription; actives raise or lower the signal. An outline of the steps: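 Reporter transcripts were measured by RT-PCR with fluorescent primer extension and capillary electrophoresis 24 h post-treatment. HepG2 cells carried transiently transfected cis-regulated reporter constructs reporting endogenous factor activity; gain or loss fitted against DMSO baseline.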

The target of assay [8] is Myc proto-oncogene protein (Homo sapiens) (UniProt P01106). Nature of the assay: ATG_Myc_CIS: Attagene CIS-FACTORIAL HepG2 Assay for human Myelocytomatosis (Myc) Proto-Oncogene Transcription Factor (AID 2282990). The following applies: HepG2, Attagene cis-reporter transcription factor activity; actives raise or lower the signal. An outline of the steps:
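Transiently transfected HepG2 cells bearing cis-promoter reporter units for endogenous transcription factors; 24 h exposure. Reporter mRNA measured by RT-PCR, 6-FAM primer extension, HpaI cut and capillary electrophoresis; bidirectional fit relative to DMSO.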

Assay [9] can be described thus: ATG_NF_kB_CIS: Attagene CIS-FACTORIAL HepG2 Assay for human Nuclear Factor Kappa B (NF-kB) (AID 2282991). The note with it: HepG2 Attagene cis-factorial NF-kB reporter mRNA; actives raise or lower the signal. The essentials: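 Endogenous transcription factor activity in HepG2 was captured via cis-regulated reporter constructs; after 24 h dosing, reporter mRNA was reverse-transcribed, amplified, fluorescently labelled and sized by capillary electrophoresis, with activity fitted bidirectionally relative to DMSO.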

Assay [10] can be described thus: ATG_NRF2_ARE_CIS: Attagene CIS-FACTORIAL HepG2 Assay for human Nuclear Factor Erythroid 2 Related Factor 2 (NFR2) response to Antioxidant Response Elements (ARE) (AID 2282992).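 On AC50: reporter mRNA level measured by RT-PCR and capillary electrophoresis fluorescence.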 The following applies: HepG2 Attagene ARE/NRF2 reporter, transcription factor activity; actives raise or lower the signal. The essentials:
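Fluorescence intensity of reporter-specific cDNA fragments, separated by capillary electrophoresis, reflects mRNA induction in transfected HepG2 cells at 24 h. Activity is fitted bidirectionally, DMSO serving as baseline.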

The nature of assay [11]: ATG_Oct_MLP_CIS: Attagene CIS-FACTORIAL HepG2 Assay for human Octamer-Binding Transcription Factor (Oct) (AID 2282993). The note with it: HepG2 Attagene cis-factorial Oct reporter, mRNA; actives raise or lower the signal. The essentials:
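Readout is reporter transcript level from RT-PCR with fluorescent primer extension and capillary electrophoresis, fitted in both directions against DMSO. Transfected HepG2 reporter units report endogenous factor activity after 24 h dosing.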

Assay [12] has as its target Cellular tumor antigen p53 (Homo sapiens) (UniProt P04637). Nature of the assay: ATG_p53_CIS: Attagene CIS-FACTORIAL HepG2 Assay for human p53 Transcription Factor (AID 2282994). The note with it: HepG2 p53 cis-element reporter, Attagene mRNA; actives raise or lower the signal. An outline of the steps: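 Transiently transfected HepG2 (multiple cis reporter transcription units); exposure 24 h; reporter RNA via RT-PCR, 6-FAM extension, 2 h HpaI digest at 37 C, CE detection; DMSO baseline.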

Assay [13] in a line: BSK_3C_TissueFactor: BioMAP Diversity Plus: 3C Assay for Tissue Factor Biomarker Activity (AID 2282997). The note with it: BioMAP 3C HUVEC, tissue factor biomarker readout; actives raise or lower the signal. The essentials:
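Cells used were primary human umbilical vein endothelial cells. They were dosed with chemical, and after 24 h Tissue Factor was quantified by ELISA. Curves were fitted bidirectionally with DMSO as baseline.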

The nature of assay [14]: BSK_3C_uPAR: BioMAP Diversity Plus: 3C Assay for Urokinase-type plasminogen activator receptor (uPAR) Biomarker Activity (AID 2282998). The following applies: BioMAP 3C HUVEC, uPAR biomarker ELISA; actives raise or lower the signal. An outline of the steps:
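Cell-surface uPAR on HUVEC (3C system) read by ELISA at 24 h post-treatment, with DMSO as baseline and fitting in both directions. Parallel cultures stained with SRB to flag overt cytotoxicity.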
(In general: ELISA stands for enzyme-linked immunosorbent assay.)

The nature of assay [15]: BSK_3C_VCAM1: BioMAP Diversity Plus: 3C Assay for Vascular cell adhesion molecule 1 (VCAM1) Biomarker Activity (AID 2282999). The following applies: BioMAP 3C HUVEC, VCAM1 ELISA, cytokine-stimulated; actives raise or lower the signal. An outline of the steps:
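HUVEC primary cells, 24 h compound exposure; VCAM-1 by ELISA; gain/loss of signal fitted bidirectionally vs DMSO baseline.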

Assay [16] concerns the target Hepatocyte nuclear factor 4-alpha (Homo sapiens) (UniProt P41235). Nature of the assay: ATG_HNF4a_TRANS: Attagene TRANS-FACTORIAL HepG2 Assay for human Hepatocyte Nuclear Factor 4 alpha (HNF4a) (AID 2282982; active means hit-call score of the fitted dose curve at least 0.9, where 1 is the maximum). The note with it: HepG2 HNF4a transactivation reporter, mRNA readout. The essentials:
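Transient MRTU transfection of HepG2, 24 h dosing. Readout: reporter mRNA via RT-PCR + capillary electrophoresis, fluorescence; activity fit upward relative to DMSO control.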

In assay [17] the target is Nuclear receptor subfamily 4 group A member 2 (Homo sapiens) (UniProt P43354). In words: ATG_NURR1_TRANS: Attagene TRANS-FACTORIAL HepG2 Assay for human Nuclear Receptor Related Protein 1 (NURR1) (AID 2282985; active means hit-call score of the fitted dose curve at least 0.9, where 1 is the maximum). The note with it: HepG2 Attagene TRANS reporter, mRNA readout. An outline of the steps:
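Read-out: reporter mRNA induction by RT-PCR plus capillary electrophoresis with fluorescence detection, after 24 h dosing of transfected HepG2 cells. Exogenous NR-Gal4 chimera activity drives GAL4-UAS reporter; activity fitted upward versus DMSO.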

For assay [18], the target named is Bile acid receptor (Homo sapiens) (UniProt Q96RI1). Nature of the assay: ATG_FXR_TRANS: Attagene TRANS-FACTORIAL HepG2 Assay for Farnesoid X Receptor (FXR) (AID 2282979; active means hit-call score of the fitted dose curve at least 0.9, where 1 is the maximum;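 further: hits raise reporter mRNA above DMSO so AC50 marks FXR activation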). The note with it: HepG2 Attagene TRANS FXR-GAL4 reporter transcription. An outline of the steps:
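Chimeric FXR-GAL4 activity in transiently transfected human HepG2 liver cells is scored as induction of reporter mRNA after 24 h of dosing. Detection uses RT-PCR with fluorescent labelling and capillary electrophoresis, with DMSO serving as baseline.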

Assay [19] can be described thus: ATG_M_32_TRANS: Attagene TRANS-FACTORIAL HepG2 Assay for M32 Transcription Factor (Internal Marker) (AID 2282984; active means hit-call score of the fitted dose curve at least 0.9, where 1 is the maximum;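 further: transcript level of a background control reporter unit measured by RT-PCR and capillary electrophoresis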). The note with it: HepG2 Attagene TRANS M32 internal marker reporter. The essentials: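 Read-out: fluorescent reporter cDNA fragments resolved by capillary electrophoresis after RT-PCR of total RNA. Transfected HepG2 cells were exposed to chemical for 24 h. Activity scored in the positive direction relative to DMSO.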

Cellular tumor antigen p53 (Homo sapiens), sequence (P04637 whole entry, looked up): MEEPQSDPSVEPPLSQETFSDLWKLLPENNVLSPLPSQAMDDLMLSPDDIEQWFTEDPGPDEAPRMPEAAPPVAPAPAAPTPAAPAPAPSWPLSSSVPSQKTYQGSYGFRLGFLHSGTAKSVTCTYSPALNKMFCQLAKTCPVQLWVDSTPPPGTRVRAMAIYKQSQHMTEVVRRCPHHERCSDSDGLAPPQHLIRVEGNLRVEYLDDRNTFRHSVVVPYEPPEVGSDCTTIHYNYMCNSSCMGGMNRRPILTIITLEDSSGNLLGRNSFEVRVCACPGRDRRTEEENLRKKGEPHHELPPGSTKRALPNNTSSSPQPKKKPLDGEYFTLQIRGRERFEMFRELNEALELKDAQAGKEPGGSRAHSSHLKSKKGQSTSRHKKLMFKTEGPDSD
Hepatocyte nuclear factor 4-alpha (Homo sapiens), sequence (P41235 whole entry, looked up): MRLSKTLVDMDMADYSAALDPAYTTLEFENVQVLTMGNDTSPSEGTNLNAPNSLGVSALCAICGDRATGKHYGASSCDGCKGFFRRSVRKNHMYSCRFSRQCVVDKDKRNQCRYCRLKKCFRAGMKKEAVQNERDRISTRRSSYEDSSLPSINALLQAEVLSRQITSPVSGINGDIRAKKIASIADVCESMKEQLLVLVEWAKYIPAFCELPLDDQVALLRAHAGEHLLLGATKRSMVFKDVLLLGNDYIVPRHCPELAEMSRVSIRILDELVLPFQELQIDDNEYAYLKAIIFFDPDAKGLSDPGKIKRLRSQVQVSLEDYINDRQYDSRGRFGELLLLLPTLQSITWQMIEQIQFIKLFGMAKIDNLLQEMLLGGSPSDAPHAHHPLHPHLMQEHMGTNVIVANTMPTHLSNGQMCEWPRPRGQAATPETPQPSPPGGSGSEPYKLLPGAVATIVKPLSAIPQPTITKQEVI
Nuclear respiratory factor 1 (Homo sapiens), sequence (Q16656 whole entry, looked up, the tested form may be a part): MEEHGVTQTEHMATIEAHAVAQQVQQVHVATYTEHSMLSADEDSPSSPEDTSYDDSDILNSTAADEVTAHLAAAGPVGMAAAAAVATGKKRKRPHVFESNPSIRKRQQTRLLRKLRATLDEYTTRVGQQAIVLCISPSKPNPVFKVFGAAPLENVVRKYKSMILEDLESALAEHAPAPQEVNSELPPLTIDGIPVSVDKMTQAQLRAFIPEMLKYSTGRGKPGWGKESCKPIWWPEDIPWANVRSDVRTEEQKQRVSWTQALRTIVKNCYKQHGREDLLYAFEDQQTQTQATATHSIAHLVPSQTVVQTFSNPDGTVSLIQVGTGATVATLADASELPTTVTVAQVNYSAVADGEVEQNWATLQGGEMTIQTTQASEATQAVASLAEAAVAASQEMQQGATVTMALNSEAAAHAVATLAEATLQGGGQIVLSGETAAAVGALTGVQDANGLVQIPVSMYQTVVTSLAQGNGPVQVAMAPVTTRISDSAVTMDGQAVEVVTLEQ
Oxysterols receptor LXR-alpha (Homo sapiens), sequence (Q13133 whole entry, looked up): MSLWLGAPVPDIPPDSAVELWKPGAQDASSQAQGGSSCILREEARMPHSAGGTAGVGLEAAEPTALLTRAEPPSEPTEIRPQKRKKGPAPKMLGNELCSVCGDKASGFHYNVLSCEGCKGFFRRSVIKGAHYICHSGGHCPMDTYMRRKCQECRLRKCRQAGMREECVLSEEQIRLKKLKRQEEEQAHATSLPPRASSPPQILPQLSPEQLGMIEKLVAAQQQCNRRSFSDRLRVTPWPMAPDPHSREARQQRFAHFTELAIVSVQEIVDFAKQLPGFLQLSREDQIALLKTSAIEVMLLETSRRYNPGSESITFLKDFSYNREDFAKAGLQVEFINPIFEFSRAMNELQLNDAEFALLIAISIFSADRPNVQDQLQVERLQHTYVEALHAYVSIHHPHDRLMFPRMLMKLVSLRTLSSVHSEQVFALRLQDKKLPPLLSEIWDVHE
Nuclear receptor subfamily 4 group A member 2 (Homo sapiens), sequence (P43354 whole entry, looked up, the tested form may be a part): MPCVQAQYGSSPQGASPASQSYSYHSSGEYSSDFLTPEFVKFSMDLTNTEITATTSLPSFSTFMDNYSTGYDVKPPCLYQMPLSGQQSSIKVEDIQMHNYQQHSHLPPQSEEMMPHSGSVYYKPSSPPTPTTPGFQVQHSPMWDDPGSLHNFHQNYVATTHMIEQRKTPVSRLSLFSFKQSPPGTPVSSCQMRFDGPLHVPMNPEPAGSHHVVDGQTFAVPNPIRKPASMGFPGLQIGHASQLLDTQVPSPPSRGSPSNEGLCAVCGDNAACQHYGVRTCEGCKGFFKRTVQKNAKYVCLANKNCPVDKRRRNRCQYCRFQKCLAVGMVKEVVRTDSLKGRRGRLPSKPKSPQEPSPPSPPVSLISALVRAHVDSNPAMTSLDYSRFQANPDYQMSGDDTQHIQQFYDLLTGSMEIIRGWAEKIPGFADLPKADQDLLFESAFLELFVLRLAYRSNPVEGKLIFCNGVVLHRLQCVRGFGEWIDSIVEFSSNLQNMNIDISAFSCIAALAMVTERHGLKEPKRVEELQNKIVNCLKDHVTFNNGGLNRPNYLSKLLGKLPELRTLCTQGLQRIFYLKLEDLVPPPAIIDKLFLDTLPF
Oxysterols receptor LXR-beta (Homo sapiens), sequence (P55055 whole entry, looked up, the tested form may be a part): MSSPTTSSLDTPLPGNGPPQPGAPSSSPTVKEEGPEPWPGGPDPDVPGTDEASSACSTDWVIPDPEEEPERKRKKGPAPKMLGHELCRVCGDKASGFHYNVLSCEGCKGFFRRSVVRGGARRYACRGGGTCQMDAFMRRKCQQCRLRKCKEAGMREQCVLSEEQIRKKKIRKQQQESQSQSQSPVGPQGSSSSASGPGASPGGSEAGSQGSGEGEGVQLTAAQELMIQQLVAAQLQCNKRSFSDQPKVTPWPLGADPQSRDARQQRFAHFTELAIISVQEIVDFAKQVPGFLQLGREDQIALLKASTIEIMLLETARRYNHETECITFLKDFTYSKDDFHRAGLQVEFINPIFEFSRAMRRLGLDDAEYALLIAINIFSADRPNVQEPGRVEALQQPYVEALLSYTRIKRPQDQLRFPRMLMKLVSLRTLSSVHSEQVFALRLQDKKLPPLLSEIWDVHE
Myc proto-oncogene protein (Homo sapiens), sequence (P01106 whole entry, looked up): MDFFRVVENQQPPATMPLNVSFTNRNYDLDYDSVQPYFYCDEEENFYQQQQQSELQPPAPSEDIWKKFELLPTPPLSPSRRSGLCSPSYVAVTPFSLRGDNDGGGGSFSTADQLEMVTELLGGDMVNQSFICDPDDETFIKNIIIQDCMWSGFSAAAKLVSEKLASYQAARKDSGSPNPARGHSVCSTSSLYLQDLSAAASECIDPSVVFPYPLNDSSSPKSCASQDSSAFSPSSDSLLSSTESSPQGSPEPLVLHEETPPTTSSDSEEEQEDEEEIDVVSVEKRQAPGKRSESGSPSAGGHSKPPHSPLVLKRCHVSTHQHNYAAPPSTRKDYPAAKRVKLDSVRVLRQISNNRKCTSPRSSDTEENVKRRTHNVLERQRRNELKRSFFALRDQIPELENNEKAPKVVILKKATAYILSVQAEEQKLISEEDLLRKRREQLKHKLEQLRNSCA

As to `CC(C)N1C(=O)c2ccccc2NS1(=O)=O`, the compound was classed as inactive in assay [1], in [2], in assay [5], in [6], in assay [7] and in assay [8]. In addition, the compound was called inactive in assay [9], in [11], in assay [12], in assay [13], in [14] and in assay [15]. The AC50 (as a rule, the concentration giving half of the maximal activity seen) in assay [3] was 50 µM (active); in assay [4] it was 50 µM (active); in assay [10], 33 µM (active).
Take `N#CN=C1SCCN1Cc1ccc(Cl)nc1`: the outcome in assay [1], in assay [2], in assay [3], in assay [4], in assay [16] and in assay [17] was inactive. For the same compound, the compound was called inactive in assay [5], in assay [6], in assay [7], in assay [8], in assay [9] and in assay [11]. Besides, the result in [12], in assay [13], in assay [14] and in assay [15] was inactive. Also, the AC50 in [10] was 50 µM (active).
Turning to `CCOc1nc(F)cc2nc(S(=O)(=O)Nc3c(Cl)cccc3Cl)nn12`, the outcome in [1], in assay [2], in assay [18], in assay [3], in [4] and in assay [16] was inactive. The call in [17], in [6], in assay [7], in assay [8], in assay [9] and in assay [10] was inactive. Moreover, the call in assay [11], in [12], in [13], in assay [14] and in [15] was inactive. Further, the AC50 in assay [5] is 0.0229 µM (active).
Take `Cc1cc(C)nc(Nc2ccccc2)n1`: the compound was called inactive in [1], in [2], in assay [3], in assay [4], in [16] and in assay [5]. The outcome in [6], in assay [7], in assay [8], in [9], in [12] and in [13] was inactive. In addition, the result in assay [14] and in assay [15] was inactive. Also, the AC50 in [10] was 21.6 µM (active); in assay [11], 12 µM (active).
As to `CC(C)C1(C)N=C(c2ncccc2C(=O)O)NC1=O` (stereo unspecified), the outcome in assay [1], in [2], in assay [18], in [3], in [4] and in assay [16] was inactive. Besides, the result in [5], in assay [6], in assay [7], in [8], in assay [10] and in assay [11] was inactive. Further, the result in assay [12], in assay [13], in [14] and in assay [15] was inactive.
Turning to `CCOP(=S)(OCC)Oc1nc(Cl)n(C(C)C)n1`, the compound was called inactive in assay [1], in assay [2], in [16], in assay [19], in [17] and in [5]. The call in [6], in [7], in assay [8], in assay [9], in assay [11] and in assay [12] was inactive. Besides, the result in [13], in [14] and in assay [15] was inactive. For the same compound, the AC50 was 14.9 µM (active) in [3], 16.4 µM (active) in [4] and 1.74 µM (active) in assay [10].
With `CCCN(CC)CC1COC2(CCC(C(C)(C)C)CC2)O1` (stereo unspecified), the result in [1], in assay [2], in assay [3], in [4], in [16] and in assay [5] was inactive. Further, the compound was called inactive in [6], in [7], in [8], in [9], in assay [12] and in [13]. For the same compound, the outcome in assay [14] and in assay [15] was inactive. The AC50 is 5.91 µM (active) in assay [10] and 14.5 µM (active) in [11].
